FadD28 FP inh – inhibitors of FadD28 bisubstrate probe binding, primary screen, biochemical, fluorescence polarization, single point | Mycobacterium tuberculosis FadD28 fatty-acid-AMP ligase | inhibition, % at 12.5 µM | 360,000 compounds, 0.22% hits; in the data active = inhibition above about 8.5%, passing the limit was not always enough; inconclusive = no clear call, values can overlap the other calls
Mtb bLac sens – beta-lactam sensitization of Mtb H37Rv, H37Rv; 330,000 compounds, 0.27% hits; AID 434955, 2010; inhibition, % at 25 µM; M. tuberculosis H37Rv growth with meropenem, percent inhibition; call rule not given here;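 note: growth measured after seven days incubation then overnight dye step; 0% = bacteria only wells and 100% = bacteria with antibiotic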
FBA Mtb inh – Mtb FBA enzyme inhibitors, primary screen, biochemical, fluorescence, strain H37Rv. Fructose-bisphosphate aldolase (Mycobacterium tuberculosis (strain ATCC 25618 / H37Rv)), …. purified M. tuberculosis FBA, fluorescence read-out. inhibition, % at 1 µM. 360,000 compounds, 2.3% hits; in the data active = inhibition above about 27%;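 note: 0% = vehicle and 100% = reference inhibitor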
Mtb UGM inh – M. tuberculosis UGM enzyme inhibitors, primary screen, biochemical, fluorescence polarization, single point. UDP-galactopyranose mutase (Mycobacterium tuberculosis (strain ATCC 25618 / H37Rv)), …. purified UGM, fluorescence polarization probe displacement. inhibition, % at 10 µM. 320,000 compounds, 0.06% hits; in the data active = inhibition above about 10%, passing the limit was not always enough; inconclusive = no clear call, values can overlap the other calls
Target sequence (P9WIQ1 whole entry, looked up): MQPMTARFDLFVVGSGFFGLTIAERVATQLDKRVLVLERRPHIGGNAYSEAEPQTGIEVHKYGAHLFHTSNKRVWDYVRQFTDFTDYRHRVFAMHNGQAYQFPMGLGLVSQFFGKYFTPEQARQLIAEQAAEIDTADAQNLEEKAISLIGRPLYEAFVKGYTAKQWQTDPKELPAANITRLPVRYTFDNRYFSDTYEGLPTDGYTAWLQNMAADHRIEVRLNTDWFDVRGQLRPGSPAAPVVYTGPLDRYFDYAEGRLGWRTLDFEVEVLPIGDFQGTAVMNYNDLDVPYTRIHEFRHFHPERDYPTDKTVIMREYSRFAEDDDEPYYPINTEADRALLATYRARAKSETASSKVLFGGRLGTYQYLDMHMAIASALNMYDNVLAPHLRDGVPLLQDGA
GDH-TPI inh – GDH-TPI coupling enzyme inhibitors, primary screen, artefact control for M. tuberculosis FBA inhibitor project, biochemical, absorbance, full deck. GDH-TPI coupled enzyme counterscreen, NADH absorbance. inhibition, % at 4.8 µM. 360,000 compounds, 1.2% hits. AID 588335, 2011; in the data active = inhibition above about 30%;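 note: 0% = DMSO wells and 100% = wells lacking the enzyme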
Rv3671c protease – Rv3671c serine protease inhibitors, primary screen, biochemical, fluorescence polarization, M. tuberculosis H37Rv; P9WHR9; inhibition, % at 5.96 µM; 320,000 compounds, 0.048% hits; in the data active = inhibition above about 38%;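 note: extracellular domain of Rv3671c used as enzyme; 0% = enzyme with DMSO and 100% = no enzyme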
* = called active by the depositor; ? = inconclusive; . = no result shown; + = active, no number. Hits are enriched below; roughly 3.7% of the tested compounds scored in any of these assays.

SMILES | FadD28 FP inh | Mtb bLac sens | FBA Mtb inh | Mtb UGM inh | GDH-TPI inh | Rv3671c protease
CCn1c2ccccc2c2cc(/C=N/NC(=O)c3cccc(C)c3)ccc21 | -3.7 | ? | 4.2 | -0.4 | -2.4 | 3.4
O=C(CNC(=O)c1ccc(F)cc1)N/N=C/c1ccc(O)c([N+](=O)[O-])c1 | 0.2 | 1.2 | -2.9 | 0.9 | 36.7* | -4.0
CCOC(=O)c1sc(=S)n(C)c1NC(=O)c1ccc(C(C)(C)C)cc1 | -3.3 | 92.3 | -0.2 | -0.4 | 40.7* | -3.8
CSc1nsc(NN)n1 | -0.5 | . | -0.1 | . | 6.2 | .
Nc1c(S(=O)(=O)c2cccs2)c2nc3ccccc3nc2n1Cc1cccs1 | -9.4 | -0.1 | 119.1* | -1.3 | 13.3 | -32.5
O=C(OCc1nnn(Cc2ccccc2)c1-c1c(COC(=O)c2ccccc2)nnn1Cc1ccccc1)c1ccccc1 | -2.6 | -7.8 | -1.8 | -0.1 | 9.4 | -4.5
Cc1noc(C)c1COc1ccc(C(=O)NCC(c2c(F)cccc2Cl)N(C)C)cc1 (configuration not stated) | -0.8 | . | 1.2 | . | 2.1 | .
O=CNC1(c2ccccc2)CCCCC1 | -1.7 | . | 4.4 | . | 14.2 | .
CN(C)CCCN(C(=O)/C=C/c1cccs1)c1nc2ccc(F)cc2s1 | -4.1 | . | -2.2 | -0.6 | 48.1* | 3.7
O=C(NCc1ccccc1)c1ccc(Oc2ccc(C(=O)NCc3ccccc3)cc2)cc1 | -3.0 | -0.1 | -3.2 | 4.7 | -7.6 | -11.3
CC(C)CC1C(=O)N(Cc2cn(Cc3ccco3)nn2)CCS(=O)(=O)N1Cc1ccc(-c2ccc(F)cc2)cc1 (configuration not stated) | -4.3 | . | -2.6 | . | 6.2 | .
Cc1c(C(=O)/C=C/N(C)C)nnn1-c1ccc(Cl)cc1Cl | 1.7 | -4.1 | -3.2 | 2.1 | 32.7* | -5.0
Cc1ccc(-c2c(C#N)c(N)n(-c3ccc(C)cc3)c(=O)c2C#N)cc1 | -0.2 | -12.9 | 2.1 | -3.2 | 40.3* | -8.3
CC1(C(=O)NS(=O)(=O)c2ccccc2Cl)CCN1C(=O)C1CCCCC1 (configuration not stated) | -3.7 | . | -2.6 | . | -1.8 | .
Cc1ccc(OCCn2c(C)c(/C=N/n3cnnc3)c3ccccc32)cc1 | -2.3 | 2.4 | 1.6 | -1.6 | 30.6* | 0.2
Cc1cc(C(=O)OCC(=O)Nc2c(Cl)cccc2Cl)c(C)o1 | 1.0 | -7.6 | -0.6 | 10.1* | 9.7 | 1.9
COc1ccc2oc(C(=O)Nc3nccs3)c(C)c2c1 | -2.4 | -11.1 | -0.8 | -0.9 | 11.3 | -1.2
CC1O[C@@H](OC2C(O)C(O)C(CO)O[C@H]2OC2C[C@]3(C)C(CC(O)C4[C@@H]([C@]5(C)CC[C@@H](C(C)(C)O)O5)CC[C@]43C)[C@@]3(C)CCC(O)C(C)(C)C23)C(O)C(O)C1O (some centres not stated) | 0.5 | -1.5 | 0.7 | 1.8 | -1.7 | -1.5
O=C(NCc1ccccc1)c1sc(=S)n2c1[nH]c(=O)c1ccccc12 | 40.8* | -7.0 | -3.1 | 0.0 | -1.4 | -6.5
Oc1ccc(/C=N/Nc2ccc(Cl)nn2)cc1O | -0.2 | 5.6 | 1.0 | 1.8 | 31.9* | 3.5
CC1CN(Cc2cc(=O)oc3cc(O)c(Cl)cc23)CC(C)O1 (configuration not stated) | -1.5 | -2.5 | + | 2.6 | 0.8 | 0.5
N#Cc1nc(-c2cccs2)oc1NCc1ccco1 | 2.6 | 2.9 | + | -0.8 | 19.7 | 0.1
CC1CN(S(=O)(=O)c2cc(C(=O)NCCCN3CCCC3=O)ccc2Cl)CC(C)O1 (configuration not stated) | 0.1 | 1.3 | 1.7 | 0.7 | -1.0 | -1.8
COc1cccc(/C=N/Nc2cc(Cl)nc(C)n2)c1O | -2.6 | 97.1 | 4.6 | -3.2 | 7.6 | -1.9
CCOC(=O)C1CCN(C(=O)c2sccc2Cl)CC1 | -2.4 | 0.9 | + | 0.6 | 2.9 | -6.8
SMILES | FadD28 FP inh | Mtb bLac sens | FBA Mtb inh | Mtb UGM inh | GDH-TPI inh | Rv3671c protease
Nc1c(C(=O)NCc2ccco2)c2nc3ccccc3nc2n1CCc1ccccc1F | -20.4 | 15.0 | 70.3* | -1.0 | 7.5 | -2.5
COc1ccc(-c2c(C)c3ccc(O)cc3oc2=O)cc1OC | -4.0 | -0.9 | + | 1.2 | 8.7 | -1.3
CC(NCC(=O)Nc1cc(S(=O)(=O)N2CCOCC2)ccc1Cl)c1ccc(Cl)cc1Cl (configuration not stated) | -3.4 | 2.3 | -4.4 | 0.3 | 7.4 | -2.0
Cc1cc(C(=O)OCCO)c(C#N)c(N)n1 | -1.1 | -6.1 | 143.3* | -0.8 | 12.4 | -8.4
Cc1cc(S(=O)(=O)NCCCN2CCOCC2)ccc1Br | -3.5 | -5.4 | -0.7 | 0.2 | 0.3 | 0.4
Cc1cc2oc(=O)cc(C)c2c(=O)o1 | -0.6 | -4.6 | 0.8 | -1.5 | 16.2 | 4.9
CCS(=O)(=O)c1ncc(Cl)c(C(=O)Nc2ccc(S(=O)(=O)N3CCC(C)CC3)cc2)n1 | 8.9* | -5.6 | 1.4 | 1.6 | 9.6 | -128.3
O=c1c2c3nc4ccccc4nc3n(CC3CCCO3)c2ncn1CCc1ccccc1 (configuration not stated) | -4.5 | -10.8 | 25.0 | 0.9 | 6.8 | -2.3
COC(=O)c1ccc2c(c1)NC1=C(C(=O)CC(C)(C)C1)C(c1ccncc1)N2 (configuration not stated) | -4.5 | -8.8 | -0.2 | -0.2 | 31.3* | -6.4
Cc1cc(OCC(=O)N2CCC(C(=O)O)CC2)c2c(C)cc(=O)oc2c1 | -1.5 | -2.2 | 130.1* | -0.4 | 5.6 | 2.3
CCOc1ccc(CCNS(=O)(=O)c2c(C)nc3scc(C)n3c2=O)cc1OCC | -0.2 | 9.0 | -0.7 | 2.8 | 33.2* | -0.8
COc1cc2c(cc1OC)CN(CC(=O)Nc1ccccc1SC)CC2 | -0.5 | -4.4 | 0.7 | -1.7 | -1.2 | 6.2
COc1cc(/C=C/C(=O)N2CCC=CC2=O)cc(OC)c1OC | -0.9 | 61.2 | 2.8 | -2.6 | 35.3* | -3.4
Cc1ccc(/C=N/NC(=O)c2ccccn2)s1 | -0.9 | 95.6 | -0.4 | 3.5 | 31.6* | -2.8
Cc1c(CC(=O)NCC(=O)NCC(=O)O)c(=O)oc2c(C)c3oc4c(c3cc12)CCCC4 | -1.3 | 0.4 | 10.3 | 1.9 | 8.2 | .
Oc1ccc(/C=N/N=C/c2ccc(O)cc2)cc1 | 0.9 | -2.5 | 0.1 | -2.8 | 31.2* | 6.2
CCOc1cccc(/C=C/c2cc(C(=O)O)c3ccccc3n2)c1OC | 0.1 | 1.8 | -7.5 | 3.5 | 48.1* | -3.2
O=C(Nc1ccccc1C(=O)N/N=C/c1ccco1)c1ccccc1Cl | -3.1 | 12.4 | -0.1 | -3.1 | 27.7 | -11.9
O=C(CCN1C(=O)c2ccccc2C1=O)NCc1ccc(F)cc1 | -0.7 | 0.4 | 1.5 | 2.3 | 0.8 | 2.4
COC(=O)/C=c1/s/c(=C(/C#N)C(=O)N2CCOCC2)n(-c2ccccc2)c1=O | -0.6 | -1.0 | 2.5 | -2.4 | 39.9* | 6.3
CCOC(=O)c1sc(NC(=O)C2CCC2)cc1C | -1.8 | -2.0 | 0.2 | 0.6 | 9.3 | -2.1
COc1cc(N2Cc3ccccc3C2)ccc1C=O | -0.8 | 5.0 | 1.5 | -1.2 | 33.6* | -5.1
